Shown are actives, neighbours in structure and some others; about 7.3% of the full set was active somewhere.
HCMV antiviral – blocks human cytomegalovirus replication; activity change, negative = inhibition, % at 57.5 µM; hit rate 4.5% among 410,000; HFF cells, HCMV-luciferase reporter, 72 h; active compounds read low; AID 1259415; in the data active means activity change below about -60%; inconclusive means no clear call, values can overlap the other calls; inactive means above about -39%
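Cell-based, HFFs, 1000 cells/well, 16 h 37C; cpds in DMSO + HCMV-luc, MOI 1 PFU/cell; 72 h 37C; OneGlo luminescence after 5 min RT; norm. to buffer vs Salinomycin 10uM.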
Vaccinia Venus – vaccinia inhibition (Venus reporter); Vaccinia virus Venus reporter expression, fluorescence; Potency, µM (top dose mostly 36.5 µM), for inactives: at the top dose activity change, negative = inhibition, hits mostly inhibitors; hit rate 0.46% among 330,000; calls by dose curve; tested in A549 cells; further: potency means the concentration at half of the fitted maximal effect; nearly all actives have a fitted effect of over 30% in size
Vaccinia mCherry – vaccinia inhibition (mCherry reporter); Vaccinia virus mCherry reporter infection, fluorescence; Potency, µM (titrated, usually from 36.5 µM), for inactives: at the top dose activity change, negative = inhibition, usual class: inhibitors; hit rate 0.63% among 310,000; calls by dose curve; tested in A549 cells; further: potency means the concentration at half of the fitted maximal effect; nearly all actives have a fitted effect of over 35% in size
HCV inh – blocks hepatitis C virus | Huh7.5.1 HCVcc-Cre infection, luciferase reporter, 44 h | Potency, µM (doses to about 41.8 µM), for the others: top-dose activity change, negative = inhibition, most hits filed as inhibitors | hit rate 3.4% among 340,000 | AID 651820; active means well fitted inhibition curve with a large enough effect; inconclusive means small, poorly fitted or top-dose-only effect, or another doubt; inactive means no such curve, though single readings can be large or run the other way; further: potency means the concentration at half of the fitted maximal effect
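After 44 h co-culture of compound, cells and HCVcc-Cre (~0.5 moi), substrate is added for 15 min at room temperature and luciferase measured over 15 sec. Cells were seeded at 1,000/well and pre-cultured 4 h.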
FMDV inh – antivirals against foot and mouth disease virus; AID 1159524; Potency, µM (top dose mostly 57.9 µM), inactives show at the top dose activity change, negative = inhibition, most hits filed as inhibitors; FMDV antiviral cell-based qHTS; hit rate 1.2% among 410,000; calls by dose curve; tested in HEK293T cells; further: read-out not given here; potency means the concentration at half of the fitted maximal effect; nearly all actives have a fitted effect of over 45% in size
The depositor's hits bear a star; i = inactive; ? = inconclusive; · = not tested or not shown; [ ] = another dose, or the depositor's remark. On the % scale 0 is the no-effect control and ±100 the full control effect.

SMILES	HCMV antiviral	Vaccinia Venus	Vaccinia mCherry	HCV inh	FMDV inh
CCN1CCN(CCCNC(=O)c2ccc3c(c2)NC(=O)c2ccccc2S3)CC1	-3	-4%	-9%	10µM*	-24%
COC(=O)c1cc(S(=O)(=O)N2CCC(c3cc(OC)ccc3OC)C2)c[nH]1 (centres undefined)	?	·	·	6.3µM*	-30%
COC(=O)c1cc2c(-c3ccccc3)c(C)c3ccccn3c-2c1C(=O)OC	-35	19%	·	?	?
Nc1c(S(=O)(=O)c2cccs2)c2nc3ccccc3nc2n1/N=C/c1cccc(O)c1	-103*	11µM*	?	7.9µM*	40µM*
CC(Cl)=CCn1c(NCCc2ccccc2)nc2c1c(=O)n(C)c(=O)n2C	-87*	-26%	3%	·	13µM*
CCOC(=O)c1ccc(N2C(=O)c3n[nH]c(-c4ccco4)c3C2c2ccc([N+](=O)[O-])cc2)cc1 (centres undefined)	-12	?	?	14µM*	?
C#C[C@]1(O)CC[C@H]2[C@@H]3CCC4=CC(=O)CC[C@]4(C)[C@H]3CC[C@@]21C	68	-20%	-9%	5%[8.37 µM]	-5%
CC1(C(=O)Nc2ccc(Cl)c(Cl)c2)CCN1CCc1ccccc1 (centres undefined)	-2	-3%	-2%	·	-24%
OC(c1cccc(Cl)c1)c1nc(-c2csc3ccccc23)cs1 (centres undefined)	-4	6%	25%	·	-1%
COc1ccc2c(c1)[nH]c1c(=O)n(/N=C/C3C(C)C=C(C)CC3C)c(=O)[nH]c12 (centres undefined)	-24	-10%	i	0%	0%
COc1ccc(Nc2ncnc3ccc(Br)cc23)cc1OC	·	-21%	?	?	-9%
O=c1cc(N2CCCCC2)c(-c2ccccc2)nn1Cc1ccc(Cl)cc1Cl	-24	-24%	-22%	-19%	?
COc1cnc(-c2ccccn2)nc1Sc1cccc(Cl)c1	-64*	·	·	7.1µM*	-6%
COc1ccc(Cc2nc3ccc(C(=O)N4CCN(C)C(C)C4)cc3o2)cc1OC (centres undefined)	-64*	-19%	?	?	?
CC(=O)N1CCN(c2ccc(NC(=O)c3ccc(N4CCCC4)c([N+](=O)[O-])c3)cc2Cl)CC1	-71*	-14%	?	10µM*	·
Cc1nn(-c2nc3ccccc3[nH]2)c(=O)c2ccccc12	-91*	-20%	i	14%	0.79µM*
CC(=O)N1CCN(CC(=O)Nc2ccccc2Sc2ccc(Cl)cc2)CC1	-71*	-22%	-28%	?	?
CS(=O)(=O)c1ccc(Nc2nccc3[nH]c(-c4ccsc4)cc23)cc1	-9	·	·	·	·
CC1CCC(C(C)C)C(OC(=O)Cn2c(-c3ccc(Cl)cc3)[n+](C)c3ccccc32)C1 (centres undefined)	-100*	11%[7.34 µM]	2%[7.34 µM]	?	?
CCOc1ccccc1OCCCOc1ccc([N+](=O)[O-])cc1Cl	-18	-27%	·	13µM*	-15%
C/C(=N\NC(N)=S)C12CC3CC(CC(C3)C1)C2	-69*	8.9µM*	11µM*	?	·
COc1ccccc1NC(=O)Nc1nc(CC(=O)N2CCN(c3ccccc3)CC2)cs1	-6	-28%	1µM*	13µM*	?
Cc1cccc2c1-c1sc(C(=O)Nc3cccnc3)cc1CO2	?	·	·	22µM*	22%
Cc1ccc2nc(SCC(=O)NCC3Cc4cccc(-c5nc(C)cnc5C)c4O3)[nH]c2c1 (centres undefined)	·	0%	-11%	·	10%
C=C1CC[C@@]23CC[C@]4(C)[C@@](OC2=O)([C@@H]3C1)[C@H]1O[C@H]1C1[C@@]2(C)CC[C@H](O)C(C)(C)C2CC[C@]14C (some centres undefined)	·	3%	i	9%	?
SMILES	HCMV antiviral	Vaccinia Venus	Vaccinia mCherry	HCV inh	FMDV inh
CC(C)(C)c1cc(NCc2ccccn2)n2ncc(-c3ccccc3)c2n1	-7	-3%[7.34 µM]	-3%[7.34 µM]	13µM*	25%
COc1ccccc1NC(=O)NC1(C(=O)NCC2CCCO2)CCCCC1 (centres undefined)	-26	-7%	?	16%	-2%
CCCCCCN1C[C@H](n2cc(-c3ccc(F)cc3)nn2)[C@@H](O)C[C@@H]1c1ccc(C)cc1	-81*	?	28µM*	·	-22%
CN(C(=O)COC(=O)c1cc([N+](=O)[O-])ccc1Cl)c1ccccc1	-35	-2%	-15%	?	-12%
O=C(Nc1nccs1)c1c(O)c2cccc3c2n(c1=O)CCC3	-95*	·	·	·	·
C#C[C@]1(O)CCC2C3C(=O)C=C4C(Cl)=CCC[C@]4(C)C3CC[C@@]21C (some centres undefined)	-80*	?	?	4%	-22%
O=C1Nc2c(Cl)cc(Cl)cc2C12Nc1ccccc1S2 (centres undefined)	-22	·	·	·	·
O=C(Nc1cc2ccc(O)cc2oc1=O)c1ccccc1	79	-8%	-10%	·	1%
CCc1ccc(OCCNC(=O)c2ccccc2SCc2ccccc2)cc1	-88*	5%	?	?	?
Cc1ccc(/C=N/NC(=O)Cc2cccs2)o1	-74*	-9%	-10%	15%	5%
CCn1c(=S)[nH]c2scc(-c3cccs3)c2c1=O	-63*	-18%	-4%	8%	14%
CC(=O)Nc1ccc(/C=C/c2ccnc3ccccc23)cc1	·	-19%	-27%	·	·
CC1Cc2nc(SCC(=O)c3ccccc3)n(Cc3ccccc3)c(=O)c2S1 (centres undefined)	-10	-8%	-5%	11µM*	15%
CCN(Cc1ccccc1)S(=O)(=O)c1cc(C(=O)Nc2cc(Cl)cc(Cl)c2)ccc1F	-97*	?	-26%	·	?
COc1cc(C(=O)N2CCc3c([nH]c4ccccc34)C2c2ccc(F)cc2)cc(OC)c1OC (centres undefined)	29	-7%	-16%	·	-14%
CN=C1S/C(=C\c2ccc(N3CCOCC3)cc2C)C(=O)N1C	54	0%	-14%	-6%	-13%
COc1ccccc1NS(=O)(=O)c1cccc(NC(=O)c2ccc3ccccc3n2)c1	-79*	-18%	?	?	16%
Cc1cccc(C(=O)OCC(=O)NC2CCCCCCC2)c1	-64*	·	·	-7%	17%
CC(=O)CSc1nc2c(c(=O)[nH]c(=O)n2C)n1Cc1cccc(Br)c1	229	?	-15%	13µM*	-19%
O=C(NC1CCCCC1)OC[C@@H]1CSCCS(=O)(=O)N1	-5	·	·	·	·
COc1ccccc1CNC(=O)CCn1c(=O)c2cccn2c2cccnc21	-18	0%	-2%	·	14%
CCC1=C(c2ccc(C)cc2)S(=O)(=O)N=C1N1CCC(C(=O)NCc2ccc(N(C)C)cc2)CC1	20	-14%	-13%	·	-6%
O=C(O)C1C2CCC(O2)C1C(=O)Nc1ccc(OC(F)F)cc1 (centres undefined)	-29	-7%	i	11%	-12%
CN(C)S(=O)(=O)c1cc(NC(=O)c2ccc(-n3ccnc3)c([N+](=O)[O-])c2)ccc1Cl	-71*	-11%	-3%	?	?
Cc1nc(NC(=O)CN2CCN(c3cccc(Cl)c3)CC2)sc1C(=O)N(C)C	5	·	·	-3%	0%
CCc1ccc(S(=O)(=O)Nc2cc(SCC(=O)O)c(O)c3ccccc23)cc1	63	·	·	?	?
Cc1cccc(C(=O)N2CCc3cc(CNS(=O)(=O)c4ccc(F)c(Cl)c4)ccc32)c1	-34	-15%	-16%	·	-26%

Screens deposited in PubChem by National Center for Advancing Translational Sciences (NCATS).
